Measured values reported in the supplement of paper PMC11219838.

tested on: Meloidogyne hapla J2; test: proportion of mobile M. hapla J2 relative to DMSO control (fraction of DMSO control); higher = more viable, less nematicidal, active = 0.7 or less; details: 60 µM; 5 days; temperature: 20 °C
Outline: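 Compound was pinned to 60 µM final (0.6% v/v DMSO) into 96-well wells, each holding about 25 M. hapla J2 in distilled water. Plates were sealed and shaken for 5 days at 20 °C and 200 rpm, then given 2 µL 1 M NaOH per well. Microscopic mobility scores were normalised to the mean of the plate's own DMSO wells, eight per plate, with two biological replicates averaged.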

| Compound | proportion of mobile M. hapla J2 |
| --- | --- |
| CCc1ccc(NC(=O)CSc2nnc(-c3ccc(Cl)cc3Cl)o2)cc1 | 0.785 (inactive) |
| COc1ccc(-c2nnc(SCC(=O)N3CC(C)CC(C)C3)o2)cc1 (stereo not drawn) | 1.05 (inactive) |
| Cc1ccc(-c2nc(-c3ccncc3)no2)c(Cl)c1 | 0.979 (inactive) |
| COc1ccc(-c2noc(COc3ccc(Br)cc3)n2)cc1 | 1 (inactive) |
| c1ccc(-c2noc(COc3ccc4c(c3)CCCC4)n2)cc1 | 0.923 (inactive) |
| Cc1ccc(-c2noc(-c3ccc(C)cc3C)n2)cc1 | 0.869 (inactive) |
| CCCOc1ccc(-c2nc(-c3ccncc3)no2)cc1 | 0.85 (inactive) |
| CC(Sc1nnc(-c2ccco2)o1)C(=O)NC(c1ccccc1)c1ccccc1 (stereo not drawn) | 1.05 (inactive) |
| Cc1[nH]c2ccc(-c3nnc(SCC(=O)NCc4ccc(F)cc4)o3)cc2c1C | 0.865 (inactive) |
| CNC(=O)c1ccccc1-c1nc(-c2ccccc2Cl)no1 | 1 (inactive) |
| O=C(CSc1nnc(-c2ccncc2)o1)Nc1ccccc1Cl | 0.724 (inactive) |
| Clc1ccc(CSc2nnc(-c3ccc(Cl)cc3)o2)cc1 | 0.914 (inactive) |
| Brc1ccc(-c2noc(-c3ccco3)n2)o1 | 0.801 (inactive) |
| CCN(Cc1ccccc1)C(=O)c1ccccc1-c1nc(-c2cccc(C)c2)no1 | 0.579 (active) |
| COc1nc(C)ccc1-c1noc(-c2ccc(F)cc2)n1 | 0.992 (inactive) |
| O=C(CSc1nnc(-c2ccc(Br)cc2)o1)NC1CCCCC1 | 1.04 (inactive) |
| CC(C)(C)C(=O)Nc1ccccc1-c1nc(-c2ccncc2)no1 | 1 (inactive) |
| COc1ccc(-c2noc(COc3ccccc3)n2)cc1 | 1.02 (inactive) |
| CC(Sc1nnc(-c2ccccc2)o1)C(=O)Nc1nccs1 (stereo not drawn) | 1 (inactive) |

| Compound | proportion of mobile M. hapla J2 |
| --- | --- |
| Clc1ccc(SCc2nc(-c3cccnc3)no2)cc1 | 0.938 (inactive) |
| CCc1ccc(OCc2nc(-c3ccccn3)no2)cc1 | 0.966 (inactive) |
| CC(=O)Nc1ccc(-c2nnc(SCc3ccccc3)o2)cc1 | 0.954 (inactive) |
| CCN(C(=O)CSc1nnc(-c2ccncc2)o1)c1ccccc1 | 0.965 (inactive) |
| Cc1ccc(-c2nnc(SCC(=O)NCCc3ccccc3)o2)cc1 | 1.01 (inactive) |
| Cc1ccc(CSc2nnc(-c3ccco3)o2)c(C)c1 | 0.687 (active) |
| CCOc1cc(-c2nc(-c3ccc(C)nc3OCC)no2)cc(OCC)c1OCC | 0.908 (inactive) |
| O=C(CSc1nnc(-c2ccccc2)o1)N1CCc2ccccc21 | 0.993 (inactive) |
| CCOc1ccccc1-c1nnc(SCc2ccc(C(=O)OC)o2)o1 | 0.904 (inactive) |
| O=C(CSc1nnc(-c2ccccc2)o1)Nc1cccc(F)c1 | 0.853 (inactive) |
| Cc1ccccc1-c1nnc(SCc2ccccc2Cl)o1 | 0.863 (inactive) |
| c1ccc(COc2cccc(-c3nc(-c4ccncc4)no3)c2)cc1 | 0.915 (inactive) |
| Clc1ccc(CSc2nnc(-c3ccccc3)o2)cc1Cl | 1.01 (inactive) |
| Cc1ccc(C)c(-c2nc(-c3ccc(Cl)cc3)no2)c1 | 0.93 (inactive) |
| CCn1c(C)cc(C(=O)CSc2nnc(-c3ccccc3)o2)c1C | 0.962 (inactive) |
| CCN(CC)C(=O)CSc1nnc(-c2ccc(Cl)cc2Cl)o1 | 1.03 (inactive) |
| Cc1cccc(-c2nnc(SCC(=O)NCCc3ccccc3)o2)c1 | 0.872 (inactive) |
| Brc1ccccc1-c1nc(-c2ccccn2)no1 | 0.678 (active) |
| CC(Oc1ccccc1)c1nc(-c2cccnc2)no1 (stereo not drawn) | 1.06 (inactive) |
